The chains are these.
T1: RBFOX1 RRM RbFoxmut (Fox-RRM*) (Homo sapiens, UniProt Q9NWB1 109-208, R118D;E147R;N151S;E152T)
T1 sequence: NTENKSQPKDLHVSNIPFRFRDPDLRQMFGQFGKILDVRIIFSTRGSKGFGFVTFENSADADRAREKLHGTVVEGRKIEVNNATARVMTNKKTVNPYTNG

B1: AAGAAUG (DNA:RNA)
RNA: GGGAGACCGGAAUUCAGAUUGUCCAAGAAUGUUAAAUCCCGUCGUAGCCACCA
DNA 1: CAATCTGAATTCCGGTCTCCC
DNA 2: TGGTGGCTACGACGGGATT
B2: AAGAGAA (DNA:RNA)
RNA: B1 RNA with A29G, U30A, G31A
DNA 1: CAATCTGAATTCCGGTCTCCC
DNA 2: TGGTGGCTACGACGGGATT
B3: GAGUAUG (DNA:RNA)
RNA: B1 RNA with A25G, A28U
DNA 1: CAATCTGAATTCCGGTCTCCC
DNA 2: TGGTGGCTACGACGGGATT
B4: AGAAUGU (DNA:RNA)
RNA: B1 RNA with A26G, G27A, A29U, U30G, G31U
DNA 1: CAATCTGAATTCCGGTCTCCC
DNA 2: TGGTGGCTACGACGGGATT
B5: GAGUAUC (DNA:RNA)
RNA: B1 RNA with A25G, A28U, G31C
DNA 1: CAATCTGAATTCCGGTCTCCC
DNA 2: TGGTGGCTACGACGGGATT
B6: GGAAAUG (DNA:RNA)
RNA: B1 RNA with A25G, A26G, G27A
DNA 1: CAATCTGAATTCCGGTCTCCC
DNA 2: TGGTGGCTACGACGGGATT
B7: GGGAAUG (DNA:RNA)
RNA: B1 RNA with A25G, A26G
DNA 1: CAATCTGAATTCCGGTCTCCC
DNA 2: TGGTGGCTACGACGGGATT
B8: AAGAUUG (DNA:RNA)
RNA: B1 RNA with A29U
DNA 1: CAATCTGAATTCCGGTCTCCC
DNA 2: TGGTGGCTACGACGGGATT
B9: GAGAGUA (DNA:RNA)
RNA: B1 RNA with A25G, A29G, G31A
DNA 1: CAATCTGAATTCCGGTCTCCC
DNA 2: TGGTGGCTACGACGGGATT
B10: GUUAAUG (DNA:RNA)
RNA: B1 RNA with A25G, A26U, G27U
DNA 1: CAATCTGAATTCCGGTCTCCC
DNA 2: TGGTGGCTACGACGGGATT
B11: AGAUUGU (DNA:RNA)
RNA: B1 RNA with A26G, G27A, A28U, A29U, U30G, G31U
DNA 1: CAATCTGAATTCCGGTCTCCC
DNA 2: TGGTGGCTACGACGGGATT
B12: AGAAAUG (DNA:RNA)
RNA: B1 RNA with A26G, G27A
DNA 1: CAATCTGAATTCCGGTCTCCC
DNA 2: TGGTGGCTACGACGGGATT
B13: UCAUCAU (DNA:RNA)
RNA: GGGAGACCGGAAUUCAGAUUGUCCUCAUCAUUUAAAUCCCGUCGUAGCCACCA
DNA 1: CAATCTGAATTCCGGTCTCCC
DNA 2: TGGTGGCTACGACGGGATT
B14: UGCGCUU (DNA:RNA)
RNA: B13 RNA with C26G, A27C, U28G, A30U
DNA 1: CAATCTGAATTCCGGTCTCCC
DNA 2: TGGTGGCTACGACGGGATT
B15: AUGACGC (DNA:RNA)
RNA: B1 RNA with A26U, A29C, U30G, G31C
DNA 1: CAATCTGAATTCCGGTCTCCC
DNA 2: TGGTGGCTACGACGGGATT
B16: CACUACU (DNA:RNA)
RNA: B1 RNA with A25C, G27C, A28U, U30C, G31U
DNA 1: CAATCTGAATTCCGGTCTCCC
DNA 2: TGGTGGCTACGACGGGATT
B17: CAUAUAU (DNA:RNA)
RNA: B1 RNA with A25C, G27U, A29U, U30A, G31U
DNA 1: CAATCTGAATTCCGGTCTCCC
DNA 2: TGGTGGCTACGACGGGATT
B18: CGAAACU (DNA:RNA)
RNA: B1 RNA with A25C, A26G, G27A, U30C, G31U
DNA 1: CAATCTGAATTCCGGTCTCCC
DNA 2: TGGTGGCTACGACGGGATT
B19: GAGCAUG (DNA:RNA)
RNA: B1 RNA with A25G, A28C
DNA 1: CAATCTGAATTCCGGTCTCCC
DNA 2: TGGTGGCTACGACGGGATT
B20: GUAAAUG (DNA:RNA)
RNA: B1 RNA with A25G, A26U, G27A
DNA 1: CAATCTGAATTCCGGTCTCCC
DNA 2: TGGTGGCTACGACGGGATT
B21: GAGAUUG (DNA:RNA)
RNA: B1 RNA with A25G, A29U
DNA 1: CAATCTGAATTCCGGTCTCCC
DNA 2: TGGTGGCTACGACGGGATT
B22: ACGAAUC (DNA:RNA)
RNA: B1 RNA with A26C, G31C
DNA 1: CAATCTGAATTCCGGTCTCCC
DNA 2: TGGTGGCTACGACGGGATT
B23: GAGAGCA (DNA:RNA)
RNA: B1 RNA with A25G, A29G, U30C, G31A
DNA 1: CAATCTGAATTCCGGTCTCCC
DNA 2: TGGTGGCTACGACGGGATT
B24: ACGAAUG (DNA:RNA)
RNA: B1 RNA with A26C
DNA 1: CAATCTGAATTCCGGTCTCCC
DNA 2: TGGTGGCTACGACGGGATT
B25: CUAAAUG (DNA:RNA)
RNA: B1 RNA with A25C, A26U, G27A
DNA 1: CAATCTGAATTCCGGTCTCCC
DNA 2: TGGTGGCTACGACGGGATT
B26: GAGACCG (DNA:RNA)
RNA: B1 RNA with A25G, A29C, U30C
DNA 1: CAATCTGAATTCCGGTCTCCC
DNA 2: TGGTGGCTACGACGGGATT
B27: CGGAAUG (DNA:RNA)
RNA: B1 RNA with A25C, A26G
DNA 1: CAATCTGAATTCCGGTCTCCC
DNA 2: TGGTGGCTACGACGGGATT
B28: ACGAUUG (DNA:RNA)
RNA: B1 RNA with A26C, A29U
DNA 1: CAATCTGAATTCCGGTCTCCC
DNA 2: TGGTGGCTACGACGGGATT
B29: GAGAAUG (DNA:RNA)
RNA: B1 RNA with A25G
DNA 1: CAATCTGAATTCCGGTCTCCC
DNA 2: TGGTGGCTACGACGGGATT
B30: GAGCAUC (DNA:RNA)
RNA: B1 RNA with A25G, A28C, G31C
DNA 1: CAATCTGAATTCCGGTCTCCC
DNA 2: TGGTGGCTACGACGGGATT
B31: CUAUAAG (DNA:RNA)
RNA: B13 RNA with U25C, C26U, C29A, U31G
DNA 1: CAATCTGAATTCCGGTCTCCC
DNA 2: TGGTGGCTACGACGGGATT

Residue numbers refer to the chain shown, from its start. In all, about 16,000 sequences were measured (“ka relative to ugcaugu”: median about 0.096, highest 2% from about 0.35 on). This excerpt belongs to a sample that is enriched for the highest values.

The assay concerns the target T1, RBFOX1 RRM RbFoxmut (Fox-RRM*). As to the kind of experiment: EMSA; HiTS-Eq, 1 nM pool, 10 min; buffer printed only for the single-RNA assays: 10 mM Tris pH 7.5, 150 mM NaCl, 3.4 mM EDTA, 0.001% NP-40, 30 C. The following applies: tags: His6 N-terminal (pET28a); label: 5' 32P. Put shortly:
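A pool of RNA with 7 randomized nucleotides, 5′-radiolabelled and with DNA-annealed flanks, was equilibrated at 1 nM for 10 min in 50 µL with purified RbFox RRM, wild type or mutant, across increasing protein concentrations. Free RNA was separated by 8% native PAGE, excised, reverse-transcribed, barcoded by PCR and sequenced. Relative association constants were obtained from read-count changes of each RNA species versus the control reaction and normalised to the cognate motif.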
In general terms: In EMSA bound probe runs differently from free probe, usually more slowly.
In the case of B1, the binding signal was 1.07 KA relative to UGCAUGU.
Regarding B2, the binding signal is 0.115 KA relative to UGCAUGU.
As for B3, the binding signal was 0.795 KA relative to UGCAUGU.
In the case of B4 it was 0.798 KA relative to UGCAUGU.
As to B5, the binding signal is 0.237 KA relative to UGCAUGU.
As to B6, the binding signal was 0.177 KA relative to UGCAUGU.
In the case of B7, the binding signal was 1.15 KA relative to UGCAUGU.
For the molecule B8, the binding signal is 0.223 KA relative to UGCAUGU.
In the case of B9 it was 0.143 KA relative to UGCAUGU; in that of B10, 0.138 KA relative to UGCAUGU; in that of B11, 0.222 KA relative to UGCAUGU.
B12: the binding signal was 0.121 KA relative to UGCAUGU.
Regarding B13, the binding signal is 0.0991 KA relative to UGCAUGU.
The same measure for B14: 0.095 KA relative to UGCAUGU; for B15: 0.0829 KA relative to UGCAUGU; for B16: 0.0793 KA relative to UGCAUGU.
With B17, the binding signal is 0.114 KA relative to UGCAUGU.
The same measure for B18: 0.0571 KA relative to UGCAUGU.
As for B19, the binding signal was 1.12 KA relative to UGCAUGU.
For B20, the binding signal was 0.125 KA relative to UGCAUGU.
In the case of B21 it was 0.314 KA relative to UGCAUGU.
For the molecule B22, the binding signal was 0.283 KA relative to UGCAUGU.
Turning to B23, the binding signal is 0.151 KA relative to UGCAUGU.
The same measure for B24: 1.2 KA relative to UGCAUGU; for B25: 0.0852 KA relative to UGCAUGU; for B26: 0.0845 KA relative to UGCAUGU.
In the case of B27 it was 1.43 KA relative to UGCAUGU; in that of B28, 0.234 KA relative to UGCAUGU.
As to B29, the binding signal is 1.5 KA relative to UGCAUGU.
Take B30: the binding signal is 0.278 KA relative to UGCAUGU.
Turning to B31, the binding signal is 0.0991 KA relative to UGCAUGU.
